Rows were chosen to be rich in hits. Some 12% of all compounds tested hit in one or more screens of this group.
FMDV inh: antivirals against foot and mouth disease virus; FMDV antiviral cell-based qHTS; Potency, µM (highest dose often 57.9 µM), inactives show top-dose activity change, negative = inhibition, actives largely listed as inhibitors; 1.2% of 410,000 active; AID 1159524; calls by dose curve; tested in HEK293T cells; further: read-out not given here; potency means the concentration at half of the fitted maximal effect; on the % scale 0 is the no-effect control and ±100 the full control effect; nearly all actives have a fitted effect of over 45% in size
CHX counter: counter-screen hit for Shiga toxin inhibitors, cycloheximide. 12% of 300,000 active. max response, %. cell reporter, cycloheximide protein synthesis inhibition counterscreen; in the data active means max response mostly above about 13%, no sharp cut-off; inactive means mostly below about 14%; further: read at 38.3 µM for the half of the compounds with a filed dose; 0% is about no effect
Sm TGR block: inhibitors of Schistosoma mansoni thioredoxin glutathione reductase; Q962Y6; purified TGR, DTNB reduction, TNB absorbance 405 nm; Potency, µM (top dose mostly 114 µM), inactives show top-dose activity change, negative = inhibition, usual class: inhibitors; 3% of 360,000 active; AID 485364; active means well fitted inhibition curve with a large enough effect; inconclusive means small, poorly fitted or top-dose-only effect; inactive means no such curve, though single readings can be large or run the other way; further: potency means the concentration at half of the fitted maximal effect; on the % scale 0 is the no-effect control and ±100 the full control effect; nearly all actives have a fitted effect of over 60% in size
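First, TGR (20 nM dispensed) and NADPH were mixed with compound. Second, a 15 min room-temperature incubation followed. Third, further NADPH and then DTNB were added to start the reaction. Finally, TNB absorbance was monitored kinetically.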
Shiga inhibitor: inhibitors of Shiga toxin in Vero cells. AID 2315. 9.2% of 290,000 active. Vero cells, Shiga toxin protein synthesis inhibition reporter. inhibition, % at 38.7 µM; in the data active means inhibition mostly above about 28%, no sharp cut-off; inactive means mostly below about 43%; further: 0% is about no effect
An asterisk follows results filed as active; ? = inconclusive; . = no result given.

SMILES	FMDV inh	CHX counter	Sm TGR block	Shiga inhibitor
Cc1ccn2cc(C(=O)NCc3ccco3)nc2c1	39%	25*	?	58*
Cc1ccc(NC(=S)c2ccccc2)cc1	15%	35*	5%	14*
CCn1c(CNC(=O)C23CC4CC(CC(C4)C2)C3)nnc1SCC(=O)Nc1ccc(C)cc1	-29%	.	9%	.
COc1cccc(/C=C(\C#N)C(=O)Nc2ccc(NC(C)=O)cc2)c1OC	8%	.	-8%	.
Cc1ccc(NC(=O)CN2C(=O)CCc3cc(S(=O)(=O)N4CCCCC4)ccc32)cc1N(C)C	0%	.	3%	.
CCC1(C2CCN(Cc3cc4ccccc4o3)CC2)NC(=O)N(CC2COc3ccccc3O2)C1=O (stereo unspecified)	-25%	.	.	.
Cc1ccc(C)c(NC(=O)CCCn2nc(C)c3sc4ccccc4c3c2=O)c1	-26%	.	0%	.
CCOC(=O)c1cc(S(=O)(=O)N2CCN(c3cc(Cl)ccc3C)CC2)[nH]n1	17%	.	1%	.
CCOc1cccc(/C=N/NC(=O)c2ccc3c(c2)OCCO3)c1O	10%	29*	-8%	82*
Cc1cc(C(=O)Nc2ccc3c(c2)OCCO3)nn1C(C)(C)C	57%	79*	6%	140*
CCOc1nc(NCCO)nc(Nc2ccc([N+](=O)[O-])cc2)n1	-22%	-2	1%	-19
COc1cccc(-c2noc(-c3cccs3)n2)c1	-5%	39*	9%	54*
C=CCSC(=S)NC1CCS(=O)(=O)C1 (stereo unspecified)	13µM*	-7	-21%	7
CCn1c(SCc2nc3ccccc3nc2C)nnc1-c1cccs1	-28%	-2	6%	-3
COCCNC(=O)[C@@]1(C)C=C[C@@H](Cc2ccccc2)N1C(=O)c1ccccc1	55%	21*	?	28*
COc1ccc(CC(=O)NCC(c2cccs2)S(=O)(=O)c2ccc(C)cc2)cc1 (stereo unspecified)	-11%	.	0%	.
O=C(N/N=C/c1ccccc1)c1[nH]ncc1Br	34%	44*	-4%	110*
O=[N+]([O-])c1cc(/C=N/OCc2c(Cl)cccc2Cl)ccc1N1CCOCC1	-1%	19*	12%	15
CCCCc1ccc(NC(=O)c2cc3c(=O)n4ccccc4nc3s2)cc1	?	.	4%	.
Cc1cc(/C=C2\C(=O)NC(=O)N(c3ccc(Cl)cc3)C2=O)c(C)n1-c1cccc(C(=O)O)c1	-2%	-4	7.1µM*	-8
COc1cccc(N=NC2C(=O)N(C(N)=S)N=C2C)c1 (stereo unspecified)	50%	.	.	.
CC[C@@]1(c2ccccc2OC)ON(c2ccccc2C(F)(F)F)C1=O	32µM*	.	-1%	.
COc1ccccc1Nc1nc(-c2sc(NC(=O)c3ccco3)nc2C)cs1	6%	-2	3%	12
CN(C)S(=O)(=O)c1cccc(C(=O)Nc2ccccc2Cl)c1	2%	14	2%	25
CCOc1ccccc1Nc1nc2ccccc2[nH]1	61%	17*	6%	22
SMILES	FMDV inh	CHX counter	Sm TGR block	Shiga inhibitor
O=C(c1cccc(Cl)c1)N1CCN(c2ccccn2)CC1	4%	-1	-5%	-6
CCCN1Cc2cccc(C(=O)Nc3ccc4c(c3)OCCO4)c2C1=O	-20%	19*	11%	59
O=C1CNC(=S)N1CCc1ccc(O)c(O)c1	1%	10	1.8µM*	9
Cc1ccc(-c2noc(C3CCCN(S(=O)(=O)c4ccc5ccccc5c4)C3)n2)o1 (stereo unspecified)	.	2	40µM*	-8
Cc1cccc(C(=O)c2c(N)sc3c2CCC(C)C3)c1 (stereo unspecified)	35%	59*	-15%	126*
COc1ccc(CCN2C(=O)CN(C3CCC(C)CC3)C(=O)C2c2ccc(OC(C)C)c(OC)c2)cc1OC (stereo unspecified)	-8%	.	11%	.
COC(=O)c1c(OCc2ccccn2)cc(=O)n2c1CCN(Cc1cccc(C(F)(F)F)c1)CC2	-15%	.	.	.
CCOC(=O)N1CCN(C(=O)CC(=O)Nc2ccc3nc4n(c(=O)c3c2)CCCCC4)CC1	0%	1	-5%	-13
COCCCNC(=O)c1c(NC(=O)c2cc(=O)c3ccccc3o2)sc2c1CCCC2	4%	.	-1%	.
CN(N=Nc1ccc([N+](=O)[O-])cc1)c1ccccc1	58%	68*	-10%	54*
CN(C(=O)c1cccc(NC(=O)Cc2ccc(NC(=O)C3CCCN(C(=O)CCc4ccccc4)C3)cc2)c1)C1CCCCC1 (stereo unspecified)	14µM*	.	.	.
CCOc1ccc(NC(=O)c2ccc(-c3ccccc3)s2)cc1	27%	.	-7%	.
O=C(Nc1ccccc1)Nc1ccc2nnsc2c1	31%	36*	0%	61*
O=[N+]([O-])c1cccc(-c2nc(-c3ccccn3)no2)c1	28%	46*	-2%	72*
COc1ccc2oc(C)c(C(=O)c3ccc(C)cc3)c2c1	15%	22*	-25%	36*
CCOC(=O)CCSc1nc(C)c2cc(C)c(C)cc2n1	24%	30*	-14%	44*
Cc1c(Cl)ccc2sc(N3CCN(C(=O)CS(=O)(=O)c4ccccc4)CC3)nc12	?	.	20%	.
CO[C@H]1C[C@H](O[C@@H]2/C(C)=C/C[C@@H]3C[C@@H](C[C@]4(CC[C@H](C)[C@@H](C5CCCCC5)O4)O3)OC(=O)[C@@H]3C=C(C)/C(=N/O)[C@H]4OC/C(=C\C=C\[C@@H]2C)[C@]43O)O[C@@H](C)[C@@H]1O	-3%	.	.	.
Cn1cc(CN2CCN(Cc3ccccc3)CC2)c(-c2cccc(Cl)c2)n1	?	-2	32µM*	-15
Cc1cccc(NC(=O)CSc2ncc3c(n2)-c2ccccc2N(Cc2ccc(F)cc2)S3(=O)=O)c1C	-28%	.	1%	.
CCS(=O)(=O)N1CCC(n2c(C(F)(F)F)nc3cccnc32)CC1	-14%	.	-1%	.
COc1cccc(-c2cc(C(=O)N3CCN(C(c4ccccc4)c4ccccc4)CC3)no2)c1	-13%	21	1%	22
O=C(Nc1nc(-c2ccccn2)cs1)C1COc2ccccc2O1 (stereo unspecified)	-18%	10	18%	11
Cc1cc(C)c2nc(NC(=O)c3ccc([N+](=O)[O-])o3)sc2c1	-4%	-2	-11%	.
Cc1ccc2c(CN3CCC(C)CC3)cc(=O)oc2c1C	70%	55*	10%	123*
SMILES	FMDV inh	CHX counter	Sm TGR block	Shiga inhibitor
COc1cc(=O)n2c(c1C(=O)N(C)Cc1nonc1C)CCN(Cc1cc(C)ccc1C)CC2	-19%	.	.	.
O=C1CN(C(=O)COC(=O)c2ccc([N+](=O)[O-])o2)c2ccccc2N1	-22%	.	45µM*	.
Cn1nccc1C(=O)Oc1cccc(/C=N/NC(=O)c2ccccc2O)c1	-1%	18	9%	33*
COc1ccc(NC(=O)Nc2c[nH]c(=O)[nH]c2=O)c(OC)c1	-9%	.	6%	.
CC(C)NS(=O)(=O)c1ccc(NC(=O)NC2CCCCC2)cc1	32%	14*	-5%	20
Cc1nn(-c2ccccc2)c(N)c1N=Nc1ccc(Cl)cc1	34%	29*	-15%	102*
Cc1ccc(NC(=S)Nc2ccc(S(=O)(=O)N3CCOCC3)cc2)cc1S(=O)(=O)N1CCOCC1	-6%	-3	16µM*	-2
CCc1nc(N2CCN(C(=O)c3ccco3)CC2)c2c3c(sc2n1)CCCC3	?	-2	56µM*	-4
CN(C)CCNC(=S)Nc1ccc(Cl)cc1Cl	35%	23*	7%	30

Source: PubChem
